Assay results published in PubChem BioAssay (NCATS).
Several values for one entry are separate records, joined by “and”; a condition that tells them apart may be missing. Equal entries are not always repeated. Inconclusive results are not listed. Activity calls are given as the source filed them. The call rests on the fitted dose curve; in most records, active means well fitted activation curve with a large enough effect; inconclusive means small, poorly fitted or top-dose-only effect; inactive means no such curve, though single readings can be large or run the other way. Square brackets hold non-standard residues; d marks the D form. Peptide text beside a SMILES is read from it. ξ: configuration not given here. ξPhe(βξ-Me) = CC(c1ccccc1)C(N)C(=O)O; GABA = NCCCC(=O)O

biological target: Cellular tumor antigen p53 (Homo sapiens) (UniProt P04637); experiment: Primary qHTS for small molecule compounds that upregulate eGFP-tagged delta133p53alpha (in N-terminal) cells. (AID 2060322); details: NCI-H358 eGFP-delta133p53alpha fluorescence, 24 h; activation: stronger effect = higher value; further: nearly all actives have a fitted effect of over 75% in size;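 on activation: cells pre-induced with doxycycline then dosed without doxycycline; series mostly up to about 56 µM; 0% = DMSO vehicle and 100% = reference activator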
Sequence (P04637 whole entry, looked up): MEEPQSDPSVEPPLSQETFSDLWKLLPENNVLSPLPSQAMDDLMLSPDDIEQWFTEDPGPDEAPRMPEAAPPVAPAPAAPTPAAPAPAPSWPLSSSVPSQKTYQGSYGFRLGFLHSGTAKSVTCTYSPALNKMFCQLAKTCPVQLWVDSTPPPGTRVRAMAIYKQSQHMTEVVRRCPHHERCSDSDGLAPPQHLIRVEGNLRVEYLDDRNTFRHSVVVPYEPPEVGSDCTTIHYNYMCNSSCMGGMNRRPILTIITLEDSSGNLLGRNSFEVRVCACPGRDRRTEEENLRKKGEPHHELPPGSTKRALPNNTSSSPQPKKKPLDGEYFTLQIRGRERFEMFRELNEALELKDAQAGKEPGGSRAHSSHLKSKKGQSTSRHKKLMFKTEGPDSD
Excerpt: Assay Development and Screening Technology
National Center for Advancing Translational Sciences (NCATS),
National Institute of Health (NIH), Rockville, Maryland
Cellular senescence (CS) is one of the hallmarks of aging and age-related diseases. Senescent cells are characterized by an irreversible growth arrest, an increase in senescence-associated beta-galactosidase (SA-beta-gal) activity and p16INK4a expression, an activation of the DNA damage response pathways, and the emergence of a senescence-associated secretory phenotype (SASP).
Delta133p53alpha, a human/primate-specific p53 protein isoform, delays or inhibits the induction of CS and SASP in various types of human cells, including progeria-derived fibroblasts, primary normal astrocytes, and CD8+ T lymphocytes. Induction of delta133p53alpha with small molecule compounds may provide therapeutic opportunities for inhibition of senescence/SASP-associated pathologies in progeria syndromes, astrocyte-mediated neuroprotection in neurodegenerative diseases, and possibly prevention and treatment of a wider range of senescence- and aging-associated diseases.
Here we report the development and validation of a cell-based quantitative high throughput screening (qHTS) assay in 1,536-well format. This qHTS assay uses the NCI-H358 cell line with doxycycline-inducible expression of enhanced green fluorescent protein (eGFP)-tagged delta133p53alpha, which allows efficient and highly quantitative measurement of the protein levels.
PROTOCOL TABLE (as described by Inglese J, Shamu CE and Guy RK. 2007)
SEQUENCE No. (e.g., 1, 2, 3, etc.); […] (e.g., Cells, Incubation, Reagent, etc.); VALUE; DESCRIPTION.
1; Cells; 4uL; 800 doxycycline treated cells / well in doxycycline-free media, 1536-well black, clear-bottom low base Aurora microplates.
2; Compounds; 23 nL; Kalypsis pin tool (Wako) equipped with 1536-well pin heads, 5-azacytidine positive control.
3; Incubation; 24 hr; 37C, 5% CO2; 95% relative humidity.
4; Aspiration; 1x; BioTek EL406 washer dispenser (Agilent).
5; Fixing; 3.5% paraformaldehyde, BioTek EL406 washer dispenser (Agilent).
6; Washing; 1x PBS; BioTek EL406 washer dispenser (Agilent).
7; Nuclei staining; 1:1000 dilution of Hoechst 33342 (Thermofisher), BioTek EL406 washer dispenser (Agilent).
8; Incubation; 20 min; in the dark at room temperature.
9; Washing; 2x, 1x PBS (ThermoFisher), BioTek EL406 washer dispenser (Agilent).
10; Reagent; 10 uL; 1x PBS per well, sealed with clear adhesive tape.
NOTES (numbers refer to sequence numbers above).
1. NCI-H358 cells expressing eGFP-tagged delta133p53alpha were grown in T75 culture flasks and treated with doxycycline for 24h, at 10 ng/ml for eGFP-D133p53a cells (N-terminal cell) and 100 ng/ml for D133p53a-eGFP cells (C-terminal cells). Cells were trypsinized, counted using a Counted 3 Automated Cell Counter (Thermo Fisher), and diluted to a concentration of 200,000 cells/ml. A Multidrop Combi Reagent Dispenser (ThermoFisher) was used to dispense 800 cells/well in […] of doxycycline-free media, into 1536-well black/clear bottom low base plates (AuroraMicroplates).
2. After plating cells, 23 nl of compound library, DMSO vehicle control or positive control (5-azacytidine) were transferred by Pin Tool (Wako). The plate map layout was the same for each plate: (column 1) non-doxycycline treated cells + DMSO vehicle control; (column 2) doxycycline treated cells + DMSO vehicle control baseline; (column 3) doxycycline treated cells + positive control 57.5 uM final concentration 5-azacytidine; (column 4) doxycycline treated cells + serial dilution of 5-azacytidine, 16-point 1:2 titration spanning 1.8 nM to […] final concentration; (columns 5-48) doxycycline treated cells + titration of library compounds.
3. Cells were incubated at 37 °C, 5 % CO2, 95% RH with breathable metal lid for 24h.
4-10. […] After two washes, 10 ul of 1X PBS (Thermo Fisher) was dispensed to each well. Clear adhesive plate seals (VWR) were applied and plates stored at 4 °C.
11. […]
Potency means the concentration at half of the fitted maximal effect.

| SMILES | activation | Potency |
| --- | --- | --- |
| COc1ccc(-n2c(SCC#N)nc3sc4c(c3c2=O)CCCC4)cc1 | -16.1% (inactive) | – |
| Cc1cc(-c2nncc3c(C(C)(C)C)c(OCc4ncnn4C)nn23)no1 | 6.68% (inactive) | – |
| COC(=O)c1ccc2c(c1)nc(NC(=O)c1ccccc1)n2CCCc1ccccc1 | -10% (inactive) | – |
| Cc1cc(Nc2ccc(NC(=O)c3ccc(Nc4ccnc5ccccc45)cc3)cc2)nc(N)n1 | – | 10.9 µM (active) |
| COc1cccc(CN(C(=O)CC(C)(C)C)C2CC(C(=O)N3CCNCC3)N(Cc3ccc4c(c3)OCO4)C2)c1 (stereo not given) | -10% (inactive) | – |
| CC[C@]1(O)C[C@@H]2CN(CCc3c([nH]c4ccccc34)[C@@](C(=O)OC)(c3cc4c(cc3OC)N(C=O)[C@@H]3C45CCN4CC=C[C@](CC)([C@H]45)[C@@H](OC(C)=O)[C@]3(O)C(=O)OC)C2)C1 (stereo not given in full) | -1.44% (inactive) | – |
| CCOc1cc(N2CCC(O)CC2)ccc1Nc1ncc2c(n1)N(C1CCCC1)CCC(=O)N2C | 4.33% (inactive) | – |
| CC/C=C/CC1=C(CCCCCCCC(=O)O)CCC1=O | -17.9% (inactive) | – |
| O=C(N[C@@H]1CC[C@@H](c2cccc(F)c2F)CN(CC(F)(F)F)C1=O)N1CCC(n2c(=O)[nH]c3ncccc32)CC1 | -0.477% (inactive) | – |
| CC(CCC1C(C(=O)O)=CC(=O)CC1(C)C)O[C@@H]1O[C@H](CO)[C@@H](O)[C@H](O)[C@H]1O (stereo not given in full) | -11.5% (inactive) | – |
| CC1=CC(=O)CC(C)(C)[C@@]1(O)CC[C@@H](C)O[C@@H]1O[C@H](CO)[C@@H](O)[C@H](O)[C@H]1O | 29.5% (inactive) | – |
| CCCCOC(=O)NS(=O)(=O)c1sc(CC(C)C)cc1-c1ccc(Cn2c(CC)nc3c(C)cc(C)nc32)cc1 | -46.4% (inactive) | – |
| O=c1cc[nH]c(=S)[nH]1 | 7.34% (inactive) | – |
| COc1ccc(N2CCN(C(=O)c3cc4c(s3)-c3ccccc3S(=O)(=O)C4)CC2)cc1 | -13.8% (inactive) | – |
| O=C(O)[C@H]1NCCC[C@H]1C(=O)O | -3.88% (inactive) | – |
| CC(C)(C)C1CCC(CC2=C(O)c3ccccc3C(=O)C2=O)CC1 (stereo not given) | -11.9% (inactive) | – |
| COc1cc(O)c([C@@H](CC(=O)N2CC(C)CC(C)C2)c2ccc3c(c2)OCO3)c(OC)c1 (stereo not given in full) | 28.3% (inactive) | – |
| CC(C)OC(=O)CCCC=CC[C@@H]1[C@H](C=C[C@@H](O)COc2cccc(C(F)(F)F)c2)[C@H](O)C[C@@H]1O | -7.59% (inactive) | – |
| COc1cc2c(cc1OC)[C@@H]1Cc3ccc(OC)c(OC)c3CN1CC2 | 19.3% (inactive) | – |
| Nc1nccc(-c2ccc3noc(-c4ccc(Cl)cc4)c3c2)n1 | – | 34.3 µM (active) |

| SMILES | activation | Potency |
| --- | --- | --- |
| CC(C)c1c(O)ccc2c1CC[C@H]1C(C)(C)CCC[C@]21C | 25.9% (inactive) | – |
| C1=CC2C3C=CC(C3)C2C1 (stereo not given) | 16.4% (inactive) | – |
| Cc1cccc(/C=N/Nc2cc(N3CCOCC3)n3nc(-c4ccncc4)cc3n2)c1 | – | 19 µM (active) |
| CCCN1C[C@H](CSC)C[C@@H]2c3cccc4[nH]cc(c34)C[C@H]21 | 7.67% (inactive) and 9.97% (inactive) | – |
| OC[C@H]1O[C@@H](Oc2ccc(O)cc2)[C@H](O)[C@@H](O)[C@H]1O | -6.58% (inactive) | – |
| CCCCC(CC)COC(=O)c1ccccc1O (stereo not given) | -22.6% (inactive) | – |
| Cc1c(C(=O)Nc2ccc(N3CC(C)OC(C)C3)nc2)cccc1-c1ccc(OC(F)(F)F)cc1 (stereo not given) | 20% (inactive) | – |
| O=C(N[C@H](Cc1ccccc1)C(=O)O)c1sc2cc(F)ccc2c1Cl | -9.55% (inactive) | – |
| C[C@@H]1O[C@@H](O[C@@H]2[C@@H](O)[C@H](O[C@H]3[C@H](O[C@H]4CC[C@@]5(C)C(CC[C@]6(C)C5CC=C5[C@@H]7CC(C)(C)CC[C@]7(C(=O)O[C@@H]7O[C@H](CO)[C@@H](O)[C@H](O)[C@H]7O)CC[C@]56C)C4(C)C)O[C@H](C(=O)O)[C@@H](O)[C@@H]3O)OC[C@H]2O)[C@H](O)[C@H](O)[C@H]1O (stereo not given in full) | -27.5% (inactive) | – |
| Cc1cc2c(cc1Cl)N(C(=O)Nc1ccc(Oc3cccnc3C)nc1)CC2 | -71.3% (inactive) | – |
| CN1CC(=O)N/C1=N/C(=O)Nc1cccc(Cl)c1 | 5.86% (inactive) | – |
| CC1NC(=O)CCCNC(=O)C(Cc2c[nH]c3ccccc23)NC(=O)C(C)NC(=O)C(C(C)C)NC(=O)C(C(C)c2ccccc2)NC(=O)C(C(C)C)NC1=O (stereo not drawn) (cyclo([GABA]AV[ξPhe(βξ-Me)]VAW); configuration not given here) | 6.11% (inactive) | – |
| CC=C(C)C(=O)O[C@H]1C(C)=C[C@]23C(=O)[C@@H](C=C(CO)[C@@H](O)[C@]12O)[C@H]1[C@@H](C[C@H]3C)C1(C)C | 20.2% (inactive) | – |
| COc1ccc(O[C@@H]2O[C@H](CO)[C@@H](O)[C@H](O)[C@H]2O)cc1OC | -17% (inactive) | – |
| Cc1c(C)n(Cc2ccc(-c3ccccc3C(=O)O)cc2)c2ccc(C(=O)N[C@@H](C)c3ccc([N+](=O)[O-])cc3)cc12 | 21.3% (inactive) and -1.79% (inactive) | – |
| N[C@H](C(=O)O)[C@@H](O)c1ccc(O)c(O)c1 | 5.02% (inactive) | – |
| NCCC1CCCC(CCN)N1 (stereo not given) | 10.3% (inactive) | – |
| CCCC(N[C@@H](C)C(=O)N1[C@H](C(=O)O)C[C@@H]2CCCC[C@@H]21)C(=O)OCC (stereo not given in full) | 2.39% (inactive) | – |
| C=C1CCC[C@]2(C)CC[C@@H](C(=C)C(=O)O)[C@H](O)[C@@H]12 | -7.63% (inactive) | – |
| NC(=O)c1cccc(N)c1 | 7.85% (inactive) | – |
